# Screening results: PubChem BioAssay, National Center for Advancing Translational Sciences (NCATS)
# Tau FP inhib: inhibitors of human tau fibril formation; P10636; K18 P301L tau heparin fibrillization, Alexa594 FP, 6 h; Potency, µM (titrated, usually from 57.7 µM), inactives show top-dose activity, negative = inhibition, hits mostly inhibitors; 0.39% of 280,000 active; AID 1468; note: nearly all actives have a fitted effect of over 55% in size
# Target sequence (P10636 561-689 P618L limits assumed): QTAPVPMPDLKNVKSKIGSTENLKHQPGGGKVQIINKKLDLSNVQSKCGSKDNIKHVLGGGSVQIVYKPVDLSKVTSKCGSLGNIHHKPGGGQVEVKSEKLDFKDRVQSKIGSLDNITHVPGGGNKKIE
#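 Human tau K18 […] P301L fragment, 15 uM unlabeled plus 0.24 uM Alexa 594-labeled tau (final), with compound and 20 uM heparin in 100 mM sodium acetate pH 7; 6 hr at 37 C, then Alexa 594 FP read.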
# Tau fibril ThT: tau fibrillization inhibition (ThT binding); P10636; recombinant tau K18 P301L, heparin-induced fibrillization, ThT fluorescence; Potency, µM (top dose mostly 57.4 µM), inactives show at the highest dose activity, negative = inhibition, most hits filed as inhibitors; 2.1% of 270,000 active; AID 1460; note: nearly all actives have a fitted effect of over 55% in size
#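 K18 P301L tau (15 uM + 0.24 uM Alexa 594-tagged), heparin 20 uM, NaOAc pH 7, 6 h 37 C; ThT 30 uM, 1 h RT, ex 450/em 510 nm.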
# Tau fluor cs: counter-screen for tau fibril formation inhibitors; tau K18 P301L (four-repeat tau fragment) Alexa594 fluorescence, heparin fibrillization; Potency, µM (top dose mostly 57.7 µM), for inactives: at the top dose activity change, negative = decrease; 0.93% of 280,000 active; note: nearly all actives have a fitted effect of over 55% in size
#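 Human K18 P301L tau (15 uM unlabeled plus 0.24 uM Alexa 594-labeled, final) in 100 mM sodium acetate pH 7 was mixed with compound and 20 uM heparin and incubated 6 hr at 37 C.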
# TR SRC2 fluor cs: counter-screen for TRb-SRC2 inhibitors: fluorescence interference; AID 1479; Potency, µM (series often up to 106 µM), for inactives: top-dose fluorescence change, negative = quenching; 0.29% of 280,000 active; TRb/SRC2 Texas Red total fluorescence interference; active = well fitted curve in either direction with a large enough effect; inconclusive = small, poorly fitted or top-dose-only effect
#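 Human TRb ligand-binding domain at 0.6 uM with 20 nM Texas Red SRC2 peptide in Tris buffer containing 1 uM T3 and 5% DMSO, incubated with compound 5 h at ambient temperature. Total fluorescence (555/632 nm) calculated as parallel + 2 × perpendicular.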
# TRb-SRC2 inh: TRbeta-SRC2 interaction inhibition. P10828. TRbeta-SRC2 peptide binding, fluorescence polarization; receptor liganded with 1 µM T3. Potency, µM (doses to about 106 µM), for inactives: at the top dose activity change, negative = inhibition, usual class: inhibitors. 0.065% of 280,000 active. AID 1469;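 note: plate controls were bound peptide for no effect and peptide without receptor for full effect; nearly all actives have a fitted effect of over 50% in size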
#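 Compounds were added to 0.6 uM TRb ligand-binding domain and 20 nM Texas Red-labeled SRC2 peptide in Tris buffer containing 1 uM T3, incubated 5 hr at ambient temperature, then read by fluorescence polarization.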
# * marks the source's active call; other numbers are inactive results; ? = inconclusive; . = no result shown; [ ] = dose if it differs, or a comment. Shown are actives, neighbours in structure and some others; about 3.1% of the full set was active somewhere. Unless noted, calls come from the whole dose curve; as a rule, active = well fitted curve in the direction sought with a large enough effect; inconclusive = small, poorly fitted or top-dose-only effect, or another doubt; inactive = no such curve, though single readings can be large; an effect the other way counts as inactive or inconclusive. Unless noted, % is set by controls: 0 for no effect and ±100 for the full control effect; potency is the fitted concentration of half-maximal effect.
SMILES,Tau FP inhib,Tau fibril ThT,Tau fluor cs,TR SRC2 fluor cs,TRb-SRC2 inh
O=C(NCCc1nc2ccccc2n1Cc1ccccc1F)c1ccc(F)cc1,-12.2%,-8.3%,-16.9%,-0.6%,-0.7%
COc1ccc(NC(=O)CSc2nc(-c3cc(OC)c(OC)c(OC)c3)[nH]c2-c2ccc(F)cc2)cc1,8.7%,?,7.08µM*[quencher],-0.6%,-4.0%
COC(=O)c1ccc(CSc2nc3c([nH]c4ccccc43)c(=O)n2-c2ccc(F)cc2)o1,-8.2%,4.7%,-13.6%,2.2%,5.3%
Cc1cc(C)cc(OCC(=O)Nc2nc3c(s2)CC(C(C)(C)C)CC3)c1 (stereo not given),-3.2%,-3.0%,-3.2%,-0.9%,0.6%
CC(=O)Nc1ccn(C2OC(C(COC(C)=O)NC(=O)C(Cc3ccccc3)NC(=O)OC(C)(C)C)C(OC(C)=O)C2OC(C)=O)c(=O)n1 (stereo not given),.,.,.,1.1%,0.9%
O=C1C(NS(=O)(=O)c2ccc(Cl)cc2)=C(N2CCCCC2)C(=O)c2ccccc21,?,15.8µM*,?,7.1%,0.9%
CCOC(=O)c1cccc(NC(=O)CSc2ncc3c(n2)-c2ccccc2N(C)S3(=O)=O)c1,?,9.1%,-17.9%,2.7%,-2.1%
O=C(/C=C/NNC(=O)c1cccc(Br)c1)c1cccc(Br)c1,0.7%,14.1µM*,?,-1.3%,-14.8%
COc1ccc(OC)c(S(=O)(=O)Nc2ccc(Oc3ccccc3)cc2)c1,-2.7%,-9.0%,-9.3%,-0.9%,-2.8%
CCC1CN(C(=O)Nc2cc(C)ccc2OC)c2cc(Cl)ccc2O1 (stereo not given),0.0%,-15.3%,-11.9%,0.5%,-2.2%
COc1ccc(S(=O)(=O)Nc2ccccc2-c2nnn(CC(=O)Nc3ccccc3OC)n2)cc1,?,15.8%,?,0.9%,-1.1%
CC(=O)Nc1ccc(N=Nc2c(C)[nH]n(C(N)=S)c2=O)cc1,-6.7%,8.91µM*,-21.5%,-7.0%,1.4%
Cc1ccc(N2CCN(S(=O)(=O)c3nnc(NC(=O)c4cccc(F)c4)s3)CC2)cc1,-1.4%,?,-10.5%,5.1%,-4.8%
Cc1c(Cl)cccc1NC(=O)NCCOCCn1c(=O)oc2ccccc21,-3.1%,-17.4%,?,-1.0%,-0.7%
Oc1csc(Cc2nc(-c3ccccc3F)cs2)n1,-3.6%,14.1µM*,?,-3.4%,0.1%
COc1ccc(Nc2nc(N)nc(CSc3nc4cc(OC)ccc4s3)n2)cc1,-1.6%,?,14.1µM*[quencher],-13.5%,9.4%
C[C@@H]1C[C@](C)(C(=O)c2ccc3ccccc3c2)C=C1c1ccc2ccccc2c1,-2.8%,?,-15.1%,0.0%,11.6%
COc1ccc2nc(N)sc2c1,-2.1%,-8.7%,0.3%,-5.6%[201 µM],-5.0%[201 µM]
O=C1CCCCCN1Sc1ccccc1,?,14.1µM*,-12.8%,2.7%,3.7%
O=C1CC(c2ccccc2)=NN1c1nc(-c2ccccc2)cs1,?,10µM*,?,31.6µM*[quencher],?
CCOC(=O)c1cc2c(=O)n3ccccc3nc2n(CCCOC)c1=NC(=O)c1c(-c2c(F)cccc2Cl)noc1C,-3.2%,0.7%,-14.0%,-0.9%,-7.2%
CCCCCC(=O)N=Nc1c(O)[nH]c2ccc([N+](=O)[O-])cc12,3.4%,-11.4%,-16.6%,-0.6%,-8.2%
CCOC(=O)/C(=C/c1c[nH]c2ccccc12)NC(C)=O,-5.2%,?,-9.2%,-4.4%,-1.0%
CC1=CC(=O)c2ccccc2C1=O,?,5.01µM*,7.08µM*[quencher],-0.1%,0.7%
CC(=O)c1cccc(NS(=O)(=O)c2c(C)nc3sc(C)cn3c2=O)c1,-2.4%,-4.7%,-10.6%,-0.4%,1.2%
COc1ccccc1NC(=O)CN1CCN(CC(=O)Nc2ccc(Cl)c(C(F)(F)F)c2)CC1,-7.1%,-5.8%,-24.0%,-2.7%,-4.9%
